In the supplement of paper PMC6805474 one finds XTT viability data, which are given here for 14 molecules.

The experiment relates to Schistosoma mansoni schistosomula (LE). The experiment is described as follows: XTT viability relative to DMSO control; higher = more viable (less active). Conditions: 72 h; 10 µM. How it is done: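 XTT/PMS was then added for a further 24 h (72 h total) and A450 was read. % viability = (sample - heat-killed control)/(DMSO control - heat-killed control) x 100, from duplicate wells in two independent experiments.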
On to `O=C1O[C@@H](COc2ccon2)CN1c1cc(F)c(C2=CCN(Cc3ccccc3)CC2)c(F)c1`, for which the XTT viability is 72.9%.
To `Cc1cc(C2=NOC(c3cc(Cl)c(F)c(Cl)c3)(C(F)(F)F)C2)ccc1C(=O)NCc1ccc2c(c1)C(C)(C)OB2O` (centres undefined) belongs 23.2%; to `CO/C=C(/C(=O)OC)c1ccccc1Oc1cc(Oc2ccccc2C#N)ncn1`, 79.5%; to `CO[C@@H]1CN(c2ccc(C#CC3(O)CN4CCC3CC4)c(Cc3ccccc3)n2)C[C@H]1O` (some centres undefined), 90.7%.
To `CC(C)(C)C(O)C(Oc1ccc(-c2ccccc2)cc1)n1cncn1` (centres undefined) belongs 106%; to `Nc1c2c(nc3sc4c(c13)CCCC4)CCCC2`, 89.4%.
To `CCc1nn(C)c(C(=O)NCc2ccc(Oc3ccc(C)cc3)cc2)c1Cl` belongs 72.8%; to `Cc1nn(Cc2ccccc2)c(Cl)c1C(=O)NC1CCCCCC1`, 87.9%.
Regarding `Cc1nn(C)c(C)c1NS(=O)(=O)c1c(Cl)cc(-c2ccnc(N3CCNCC3)c2)cc1Cl`, the XTT viability was found to be 121%.
To `CO/N=C(\C(=O)OC)c1ccccc1CO/N=C(\C)c1cccc(C(F)(F)F)c1` belongs 109%; to `Cc1cccc(C(=O)Nc2ccnc(N(C)C3CCN(CC(C)C)CC3)c2)c1`, 125%; to `O=C1O[C@@H](CO)CN1c1cc(F)c(C2=CCN(Cc3ccccc3)CC2)c(F)c1`, 127%.
For `CC1COC(Cn2cncn2)(c2ccc(Oc3ccc(Cl)cc3)cc2Cl)O1` (centres undefined), the XTT viability was found to be 47.3%.
To `CC1(C)OB(O)c2ccc(C3=NOC(c4cc(Cl)c(F)c(Cl)c4)(C(F)(F)F)C3)cc21` (centres undefined) belongs 33.5%.
